Screening results (PubChem)
Only some compounds are listed: those with a hit (about 5.9% of all), similar ones and a draw of the others.
DAX1 inh: inhibitors of human orphan nuclear receptor DAX1 (NR0B1); P51843; HEK293 Gal4-DAX1 luciferase reporter, luminescence; inhibition, % at 6.75 µM; actives 0.99% (n = 340,000);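 active means inhibition above the mean over all tested compounds plus 3 SD, cut at about 4.2% in these data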;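 further: 0% = DAX1-transfected cells with DMSO and 100% = empty-vector control cells with DMSO; inhibition shows as a rise in luminescence from relieved DAX1 repression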
AHR act: human AHR activation. P35869. AHR-responsive luciferase reporter cells, luminescence. activation, % at 5 µM. actives 2.5% (n = 320,000); in the data active means activation above about 47%;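 further: 0% = vehicle wells and 100% = reference agonist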
HSP90 refold inh: HSP90 refolding inhibition in rabbit reticulocyte lysate; luciferase refolding luminescence, 3 h; AID 1789; actives 0.91% (n = 290,000); inhibition, % at 5.6 µM;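 active means inhibition above the screen-wide mean plus 3 SD, computed separately per campaign, cut at about 16% in these data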;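 further: 0% = DMSO wells and 100% = 60 µM geldanamycin wells; inhibitors lower the luminescence because luciferase stays unfolded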
GAA850 FXN act: frataxin GAA850 promoter activation | activation, % at 6 µM | actives 0.56% (n = 360,000) | HEK293 lucGAA850 FXN promoter luciferase reporter, 24 h; percent of 10 µM SAHA response;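 active means activation above the average of all compounds screened plus 3 SD, cutoff fixed separately per campaign, cut at about 7.5% in these data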;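 further: 0% = DMSO wells and 100% = 10 µM SAHA wells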
HSF1 inh: HSF1 inhibition. NIH3T3-HGL HSE-luciferase, MG132-induced, luminescence 8 h; hits give low values. activity change, negative = inhibition, % at 7.5 µM (by protocol). actives 0.77% (n = 300,000);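 active means more than half of replicate wells show activity change below -50%, luminescence cut by over half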;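 further: luciferase reports HSF-1 transcriptional activity via heat shock element; 0% = median of DMSO wells and -100% = zero luminescence signal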
HSF-1 act: increases HSF-1 driven luciferase reporter signal; actives 1.7% (n = 300,000); NIH3T3-HGL HSF-1 luciferase reporter, MG132, 8 h; 100% = twice DMSO control signal; activation, % at 9 µM;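 active means mean replicate activation of at least 50% with a set share of replicates each reaching 50%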;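 further: 0% = median of the neutral control wells and 100% = twice that signal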
Starred values were filed as active, the others as inactive; . = not tested or not shown.

SMILES | DAX1 inh | AHR act | HSP90 refold inh | GAA850 FXN act | HSF1 inh | HSF-1 act
O=S(=O)(NCCN1CCOCC1)c1ccc(F)c(Cl)c1 | 1 | 4 | 0 | -2 | -6 | 2
COC(=O)NC1c2ccccc2Oc2ccc(C)cc21 (stereo not given) | -2 | 4 | -3 | 1 | 4 | -3
COC(=O)c1c(C)noc1-c1ccc(Cl)cc1 | 3 | -3 | -3 | 2 | -2 | -1
NS(=O)(=O)c1ccc(CCNc2nn3c(-c4cccc(OC(F)(F)F)c4)cnc3s2)cc1 | . | . | . | -4 | . | .
COc1cc(C(=O)Nc2nncs2)cc(OC)c1OC | 0 | 16 | -1 | 0 | -48 | -60
O=[N+]([O-])c1ccc(OCCCOc2cccc3cccnc23)cc1 | 1 | -1 | 0 | 2 | 13 | 33
CCOC(=O)C1CCN(C(=O)c2ccc(OCC(=O)Nc3ccc(OCC)cc3)c(OC)c2)CC1 | 4.2* | 1 | . | -1 | 0 | 1
COc1cc(CNc2ccc3[nH]c(=O)[nH]c3c2)ccc1OCc1ccc(Cl)cc1 | -2 | 1 | -7 | 6 | 58 | 83*
Cc1ccc(C)c(S(=O)(=O)/N=C(/Nc2ccccc2)c2ccccc2)c1 | -2 | -1 | . | -1 | . | .
COc1cc(SC#N)ccc1N=Cc1c(C)[nH]n(-c2cccc3ccccc23)c1=O | . | 13 | 16* | . | -1 | -2
CC[C@]12c3[nH]c4ccccc4c3CCN1C(=O)C(CC(=O)NC(C)(C)C)C[C@@H]2C(=O)N1CCN(C(=O)C2CC2)CC1 (stereo not given in full) | 2 | -2 | . | -1 | . | .
C/C(CC(=O)Nc1ccc(Cl)c(Cl)c1)=N\NC(=O)C(=O)N1CCCCC1 | 0 | -1 | -1 | 1 | 43 | 54*
COc1ccc2c(CC(=O)Nc3nccs3)coc2c1 | 2 | 10 | -5 | 3 | 19 | 72*
COc1ccc(NC(=O)CCSc2ccc(C)cc2)cc1 | -1 | 0 | 5 | 4 | -6 | 7
N#Cc1ccccc1COC(=O)c1cc(=O)c2ccccc2o1 | 2 | 3 | 0 | 1 | 24 | 63*
CC(=O)c1c(C)[nH]c(C(=O)CSc2nnc(-c3ccco3)n2Cc2ccccc2)c1C | -2 | 69* | -2 | -3 | 6 | 11
CC(=O)Nc1ccc(C2=NOC(C)(C)C(=O)N2Cc2cccc(C#N)c2)cc1 | . | . | . | 1 | . | .
COc1cccc(NC(=O)Cc2ccccc2)c1 | 2 | 13 | 4 | 0 | 3 | -5
O=c1sc(/C=N/Nc2ccccc2)c(Cl)n1Cc1ccccc1 | 1 | 15 | 3 | 3 | 119 | 149*
COC1CCCN(C(=O)c2ccc(OC3CCN(CCc4ccccc4)CC3)cc2)C1 (stereo not given) | 0 | 2 | -2 | 0 | -74* | -77
CC(C)c1ccccc1N=C1SCCCN1C(=O)c1cccc(N2C(=O)CCC2=O)c1 | 0 | 16 | . | 0 | -2 | -6
O=c1[nH]c(SCc2nc3ccccc3c(=O)n2-c2ccccc2)nc2ccccc12 | 1 | 55* | 1 | -2 | 8 | 25
Cc1nn(-c2nc3ccccc3[nH]2)c(N)c1-c1ccccc1 | 1 | 7 | 0 | 5 | 45 | 71*
CCOc1cc(C(=O)NCc2ccncc2)cc(OCC)c1OCC | 2 | 20 | -2 | 0 | -7 | 5
CCN(Cc1ccccc1)C(=S)NC(=O)c1ccccc1Br | 0 | 3 | 0 | 1 | 1 | -1
SMILES | DAX1 inh | AHR act | HSP90 refold inh | GAA850 FXN act | HSF1 inh | HSF-1 act
OCCNc1nc(Nc2ccccc2)nc(Nc2ccccc2)n1 | 2 | 48* | 5 | 2 | 1 | -2
CC1(C)CC(=O)C(C=Nc2cccnc2)=C(O)C1 | 0 | 0 | 0 | 2 | 79 | 133*
Cc1ccc(C(=O)CSc2ncnc3ccccc23)o1 | 0 | 11 | 0 | 4 | 28 | 48
COc1ccc(CNC(=O)c2ccc(N(C)S(=O)(=O)c3ccc(C)cc3)cc2)cc1 | 0 | 2 | 1 | 1 | -1 | 13
CC(=O)c1cc2c(cc1NC(=O)Nc1cccc(Cl)c1)OCCO2 | 0 | 58* | 2 | -2 | -10 | -17
COc1ccc(CNC(=O)c2cnn3c(C(F)F)cc(C)nc23)cc1OC | 0 | 52* | -6 | 2 | 2 | 15
O=C(O)C(C(O)c1ccccc1)[n+]1ccccc1 (stereo not given) | 1 | 2 | . | 1 | -3 | -10
O=C(Nc1ccccc1F)c1csc(COCCO)n1 | . | . | . | 2 | . | .
Nn1c(SCC(=O)NCCC2=CCCCC2)nnc1C1CCCCC1 | -1 | 5 | 0 | 0 | -4 | 1
CC1(C)CC(=O)C(=Cc2cn(-c3ccccc3)nc2-c2ccccc2)C(=O)C1 | 2 | -4 | . | 3 | 100 | 147*
O=c1cc(CN2CCN(S(=O)(=O)c3ccc4ccccc4c3)CC2)nc2sccn12 | 1 | 0 | 1 | 2 | -1 | 1
CCOC(=O)Cn1nc(C)c(NC(=O)COc2cccc(Cl)c2)c1C | 1 | 3 | 2 | -1 | . | .
COc1ccc(OCCSc2nc3ccccc3n2CC(=O)O)cc1 | 0 | 0 | 3 | 0 | -10 | 7
CCSc1nnc(NC(=O)c2cccc3ccccc23)s1 | 0 | 52* | 1 | 0 | 1 | 25
COc1ccc(S(=O)(=O)NCc2csc(C)n2)cc1OC | -2 | 2 | 0 | 1 | -13 | -6
Cc1ccc(-c2nc3cnccn3c2Nc2ccc3c(c2)OCO3)cc1 | 1 | 56* | -2 | 2 | 2 | -8
CCC(C)[C@H](NC(=O)NCc1cccc(OC)c1)C(=O)O (stereo not given in full) | 1 | -3 | -1 | -1 | -83* | -86
CCC(C)Sc1cc(C(F)(F)F)c(C(=O)Nc2ccc(Cl)cc2)cn1 (stereo not given) | 2 | 59* | 0 | -1 | -18 | -13
C/C(CC(=O)Nc1cccc2c1CCCC2)=N\NC(=O)COc1ccccc1 | -1 | -1 | -4 | 0 | 29 | 61*
c1ccc2nc3c(nc2c1)CCCC3 | 0 | 4 | -3 | 0 | -2 | -16
CC(=O)N(CCc1ccccc1)Cc1cc2cc(C)ccc2[nH]c1=O | 1 | 54* | -3 | -2 | 2 | 14
CSCCC(NC(=O)COc1ccccc1)C(=O)N(C)CC(=O)Nc1c(C)cccc1C (stereo not given) | -2 | -1 | . | 2 | -1 | -6
O=c1c(-c2nc3ccccc3s2)cccn1Cc1ccccc1 | 2 | 3 | -4 | 4 | 50 | 93*
